From PubChem BioAssay AID1159580 (chemical genetic matrix, 2015)
Several values for one entry are separate records, joined by “and”; a condition that tells them apart may be missing. Equal entries are not always repeated. Hit rate of the full screen: of about 5,500 compounds, about 2,000 (36%) were called active. About 18% were inconclusive and are not listed. No stated cut-off is given here; in the data, active means normalized growth mostly below about 0.91 (no sharp cut-off); inconclusive means no clear call, values can overlap the other calls; inactive means mostly above about 0.92. Some of the results follow.

Assay: chemical genetic growth profiling, strain panel (AID 1159580);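 further: tested at 20 µM; growth read once vehicle control cultures reached saturation at 30 °C; 1 = growth at the plate median or of vehicle wells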
Settings: S. cerevisiae deletion strains, growth OD

Measured: normalized growth

COc1ccc2c(=O)c(-c3cc4c(cc3OC)OCO4)coc2c1
inactive: locus YAL021C, strain ccr4, stronger effect = lower value 1 | locus YAL026C, strain drs2, stronger effect = lower value 1.01 | locus YAL030W, strain snc1, stronger effect = lower value 1 | locus YBL061C, strain skt5, stronger effect = lower value 1.01 | locus YBR009C, strain hhf1, stronger effect = lower value 1 | locus YBR021W, strain FUR4, stronger effect = lower value 0.907 | locus YBR023C, strain chs3, stronger effect = lower value 1.01 | locus YBR171W, strain sec66, stronger effect = lower value 1.01 | locus YBR229C, strain ROT2, stronger effect = lower value 1 | locus YBR231C, strain swc5, stronger effect = lower value 1.01 | locus YBR279W, strain paf1, stronger effect = lower value 1.02 | locus YCL011C, strain gbp2, stronger effect = lower value 1.01 | locus YCL016C, strain dcc1, stronger effect = lower value 1.01 | locus YCL029C, strain bik1, stronger effect = lower value 1 | locus YCL061C, strain MRC1, stronger effect = lower value 1.01 | locus YCL069W, strain vba3, stronger effect = lower value 1 | locus YCR088W, strain abp1, stronger effect = lower value 1.01 | locus YDL005C, strain med2, stronger effect = lower value 1.01 | locus YDL035C, strain GPR1, stronger effect = lower value 1 | locus YDL040C, strain nat1, stronger effect = lower value 1.01 | locus YDL074C, strain BRE1, stronger effect = lower value 1.04 | locus YDL101C, strain DUN1, stronger effect = lower value 1.05 | locus YDL185W, strain tfp1, stronger effect = lower value 1.02 | locus YDL192W, strain arf1, stronger effect = lower value 1.01 | locus YDR001C, strain nth1, stronger effect = lower value 1.01 | locus YDR069C, strain doa4, stronger effect = lower value 1.02 | locus YDR101C, strain arx1, stronger effect = lower value 0.997 | locus YDR137W, strain rgp1, stronger effect = lower value 0.971 | locus YDR159W, strain sac3, stronger effect = lower value 1.03 | locus YDR162C, strain NBP2, stronger effect = lower value 1.03 | locus YDR195W, strain ref2 1.03 | locus YDR297W, strain sur2, stronger effect = lower value 1.01 | locus YDR318W, strain mcm21, stronger effect = lower value 1 | locus YDR334W, strain swr1, stronger effect = lower value 1.03 | locus YDR335W, strain msn5, stronger effect = lower value 1.01 | locus YDR388W, stronger effect = lower value 0.997 | locus YDR392W, strain spt3, stronger effect = lower value 1.02 | locus YDR502C, strain sam2, stronger effect = lower value 1.02 | locus YEL003W, strain gim4, stronger effect = lower value 1.01 | locus YEL037C, strain rad23, stronger effect = lower value 1.01 | locus YEL061C, strain CIN8 (second series), stronger effect = lower value 1.01 | locus YER015W, strain faa2, stronger effect = lower value 1.01 | locus YER016W, strain bim1, stronger effect = lower value 1.01 | locus YER110C, stronger effect = lower value 1.01 | locus YER111C, strain swi4, stronger effect = lower value 1.01 | locus YER155C, strain BEM2 (second series), stronger effect = lower value 1 | locus YER155C, strain BEM2, stronger effect = lower value 1 | locus YER167W, strain BCK2, stronger effect = lower value 1.02 | locus YFR010W, strain ubp6, stronger effect = lower value 1.02 | locus YGL078C, strain dbp3, stronger effect = lower value 1 | locus YGL086W, strain mad1, stronger effect = lower value 0.993 | locus YGL167C, strain pmr1, stronger effect = lower value 1.01 | locus YGL173C, strain kem1, stronger effect = lower value 1 | locus YGL227W, strain vid30, stronger effect = lower value 1.01 | locus YGL240W, strain doc1, stronger effect = lower value 1 | locus YGL248W, strain PDE1, stronger effect = lower value 1.02 | locus YGL253W, strain hxk2, stronger effect = lower value 1.01 | locus YGR135W, strain pre9, stronger effect = lower value 1 | locus YGR252W, strain gcn5, stronger effect = lower value 0.907 | locus YHR013C, strain ard1, stronger effect = lower value 1.03 | locus YHR027C, strain rpn1, stronger effect = lower value 1.02 | locus YHR030C, strain SLT2, stronger effect = lower value 0.98 | locus YHR079C, strain IRE1 (second series), stronger effect = lower value 1.03 | locus YHR079C, strain IRE1, stronger effect = lower value 0.982 | locus YHR094C, strain hxt1, stronger effect = lower value 1.02 | locus YHR129C, strain ARP1, stronger effect = lower value 1.03 | locus YHR142W, strain chs7, stronger effect = lower value 0.987 | locus YHR200W, strain rpn10, stronger effect = lower value 1.03 | locus YIL066C, strain RNR3, stronger effect = lower value 1.02 | locus YIL073C, strain SPO22, stronger effect = lower value 1.07 | locus YIL125W, strain kgd1, stronger effect = lower value 1 | locus YIR030C, strain dcg1, stronger effect = lower value 1.02 | locus YJL092W, strain hpr5, stronger effect = lower value 1.02 | locus YJL095W, strain BCK1 (second series), stronger effect = lower value 1.01 | locus YJL095W, strain BCK1, stronger effect = lower value 1.01 and 0.987 | locus YJL115W, strain asf1, stronger effect = lower value 1.02 | locus YJL129C, strain trk1, stronger effect = lower value 0.996 | locus YJL134W, strain LCB3, stronger effect = lower value 1.02 | locus YJL154C, strain vps35, stronger effect = lower value 1 | locus YJL164C, strain tpk1, stronger effect = lower value 1.02 | locus YJL166W, strain qcr8, stronger effect = lower value 1 | locus YJL168C, strain set2, stronger effect = lower value 1.02 | locus YJL187C, strain SWE1 (second series), stronger effect = lower value 1.03 | locus YJL187C, strain SWE1, stronger effect = lower value 1 | locus YJR066W, strain TOR1, stronger effect = lower value 0.927 | locus YKL009W, strain mrt4, stronger effect = lower value 0.952 | locus YKL068W, stronger effect = lower value 1.03 | locus YKL085W, strain MDH1 (second series), stronger effect = lower value 1.02 | locus YKL085W, strain MDH1, stronger effect = lower value 1.02 | locus YKL160W, strain elf1, stronger effect = lower value 1.01 | locus YKL190W, strain CNB1, stronger effect = lower value 1.04 | locus YKR001C, strain vps1, stronger effect = lower value 1.01 | locus YKR026C, strain gcn3, stronger effect = lower value 1.01 | locus YKR091W, strain srl3, stronger effect = lower value 1.01 | locus YLL001W, strain dnm1, stronger effect = lower value 1.01 | locus YLL026W, stronger effect = lower value 1.01 | locus YLL041C, strain sdh2, stronger effect = lower value 1.01 | locus YLR027C, strain aat2, stronger effect = lower value 1 | locus YLR039C, strain RIC1, stronger effect = lower value 1.13 | locus YLR058C, strain SHM2, stronger effect = lower value 1.02 | locus YLR102C, strain apc9, stronger effect = lower value 1.01 | locus YLR113W, strain HOG1, stronger effect = lower value 1.01 | locus YLR221C, strain rsa3, stronger effect = lower value 1 | locus YLR258W, strain gsy2, stronger effect = lower value 1 | locus YLR262C, strain YPT6 (second series), stronger effect = lower value 1.01 | locus YLR262C, strain YPT6, stronger effect = lower value 1.06 | locus YLR268W, strain sec22, stronger effect = lower value 0.972 | locus YLR320W, strain mms22, stronger effect = lower value 1.02 | locus YLR330W, strain CHS5, stronger effect = lower value 1.02 | locus YLR342W, strain FKS1 (second series), stronger effect = lower value 0.997 | locus YLR342W, strain FKS1, stronger effect = lower value 1.01 | locus YLR357W, strain rsc2, stronger effect = lower value 1.1 | locus YLR370C, strain arc18, stronger effect = lower value 1.01 | locus YLR371W, strain rom2, stronger effect = lower value 1.04 | locus YLR384C, strain iki3, stronger effect = lower value 0.998 | locus YLR418C, strain cdc73, stronger effect = lower value 1.05 | locus YML016C, strain PPZ1, stronger effect = lower value 1.02 | locus YML032C, strain rad52, stronger effect = lower value 0.98 | locus YML120C, strain ndi1, stronger effect = lower value 1.02 | locus YML124C, strain tub3, stronger effect = lower value 1.03 | locus YMR058W, strain fet3, stronger effect = lower value 1.02 | locus YMR078C, strain ctf18, stronger effect = lower value 1.02 | locus YMR125W, strain sto1, stronger effect = lower value 1.04 | locus YMR129W, stronger effect = lower value 1.01 | locus YMR205C, strain PFK2, stronger effect = lower value 1.01 | locus YMR223W, strain ubp8, stronger effect = lower value 1.01 | locus YMR231W, strain pep5, stronger effect = lower value 1.01 | locus YMR307W, strain GAS1, stronger effect = lower value 0.979 | locus YNL067W, strain RPL9B, stronger effect = lower value 1.03 | locus YNL071W, strain lat1, stronger effect = lower value 1 | locus YNL153C, strain GIM3, stronger effect = lower value 1.04 | locus YNL183C, strain NPR1, stronger effect = lower value 0.944 | locus YNL209W, strain ssb2, stronger effect = lower value 1.01 | locus YNL233W, strain BNI4, stronger effect = lower value 1.03 | locus YNL248C, strain rpa49, stronger effect = lower value 1.02 | locus YNL250W, strain rad50, stronger effect = lower value 1.06 | locus YNL271C, strain bni1, stronger effect = lower value 1.02 | locus YNL298W, strain CLA4, stronger effect = lower value 0.969 | locus YNL307C, strain MCK1, stronger effect = lower value 0.97 | locus YNL322C, strain KRE1 (second series), stronger effect = lower value 1.01 | locus YNL322C, strain KRE1, stronger effect = lower value 1.02 | locus YNR049C, strain mso1, stronger effect = lower value 1.01 | locus YNR052C, strain pop2, stronger effect = lower value 1.02 | locus YOL012C, strain htz1 1.12 | locus YOL147C, strain pex11, stronger effect = lower value 1 | locus YOR001W, strain rrp6, stronger effect = lower value 1 | locus YOR061W, strain CKA2, stronger effect = lower value 1.02 | locus YOR069W, strain VPS5, stronger effect = lower value 1.02 | locus YOR070C, strain gyp1, stronger effect = lower value 1 | locus YOR080W, strain dia2, stronger effect = lower value 1.01 | locus YOR083W, strain WHI5, stronger effect = lower value 0.999 | locus YOR106W, strain vam3, stronger effect = lower value 1 | locus YOR136W, strain idh2, stronger effect = lower value 1.01 | locus YOR144C, strain elg1, stronger effect = lower value 1.04 | locus YOR184W, strain ser1, stronger effect = lower value 0.957 | locus YOR231W, strain MKK1, stronger effect = lower value 0.993 | locus YOR265W, strain rbl2, stronger effect = lower value 1.01 | locus YOR270C, strain vph1, stronger effect = lower value 1.04 | locus YOR290C, strain snf2, stronger effect = lower value 1.02 | locus YOR316C, strain cot1, stronger effect = lower value 1.02 | locus YPL051W, strain arl3, stronger effect = lower value 1 | locus YPL078C, strain atp4, stronger effect = lower value 1.01 | locus YPL106C, strain sse1, stronger effect = lower value 0.996 | locus YPL240C, strain hsp82, stronger effect = lower value 0.995 | locus YPL241C, strain CIN2, stronger effect = lower value 1.04 | locus YPL256C, strain CLN2, stronger effect = lower value 0.963 | locus YPR119W, strain clb2, stronger effect = lower value 1.02 | locus YPR141C, strain kar3, stronger effect = lower value 1.03 | locus YPR163C, strain tif3, stronger effect = lower value 0.992 | locus YPR167C, strain met16, stronger effect = lower value 1.02 | strain wtn01, stronger effect = lower value 1.01
